Compound activity (PubChem)
Hits are enriched below; roughly 8.1% of the tested compounds scored in any of these assays.
KB-3-1 cytotox – qHTS assay for MDR1-selective chemotherapeutics: Primary screen using the parental adenocarcinoma cell KB-3-1; KB-3-1 viability, CellTiter-Glo ATP luminescence, 72 h; Potency, µM (series often up to 46.1 µM), actives largely listed as cytotoxic; AID 1347075, 2019; 400,000 compounds, 1.4% hits; also: nearly all actives have a fitted effect of over 60% in size
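Parental KB-3-1 adenocarcinoma cells in phenol-red-free DMEM with 10% FBS were pin-treated with compounds at several concentrations, incubated 72 h at 37 °C, and viability read by CellTiter-Glo luminescence; concentration-effect curves were fitted after normalization.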
MCF10A rereplic – A quantitative high throughput screen for small molecules that induce DNA re-replication in MCF 10a normal breast cells; MCF 10A DNA re-replication, Hoechst nuclear intensity, 48 h; Potency, µM (highest dose often 46.1 µM), hits mostly activators; 350,000 compounds, 2.9% hits; AID 624296, 2012; also: nearly all actives have a fitted effect of over 50% in size
KB-V1 cytotox – qHTS assay for MDR1-selective chemotherapeutics: Primary screen using the drug-selected MDR subline cells KB-V1 | KB-V1 MDR cells viability, CellTiter-Glo, 72 h | Potency, µM (doses to about 46.1 µM), hits mostly cytotoxic | 400,000 compounds, 3.4% hits | AID 1347076, 2019; also: nearly all actives have a fitted effect of over 60% in size
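KB-V1 cells (P-gp-expressing MDR subline of KB-3-1) in phenol-red-free DMEM with 10% FBS were exposed to library compounds over a concentration series for 72 h at 37 degrees C. Viability read by CellTiter-Glo luminescence; concentration-effect curves fitted after normalization.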
ELG1 repair inh – qHTS screen for small molecules that inhibit ELG1-dependent DNA repair in human embryonic kidney (HEK293T) cells expressing luciferase-tagged ELG1; Potency, µM (titrated, usually from 46.1 µM), usual class: inhibitors; AID 504467, 2011; 330,000 compounds, 2.3% hits; HEK293T ELG1-luciferase reporter, luminescence, 16 h; DNA damage induced by 5-fluorouridine; also: nearly all actives have a fitted effect of over 55% in size
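Reporter activity after DNA damage by 5-fluorouridine is monitored. Compound-treated cells incubate 16 hr at 37 °C, then ONE-Glo is added for 30 min before luminescence reading.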
SW480 rerep – A quantitative high throughput screen for small molecules that induce DNA re-replication in SW480 colon adenocarcinoma cells. SW480 DNA re-replication, Hoechst DNA content imaging, 48 h. Potency, µM (top dose mostly 46.1 µM), hits mostly activators. 340,000 compounds, 1.8% hits. AID 624297, 2012; also: nearly all actives have a fitted effect of over 55% in size
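Hoechst fluorescence of nuclei (405 nm excitation, 500-530 nm emission) measured by plate-scanning imager after 48 hr compound exposure at 37 C; re-replication scored as increased number of nuclei with elevated intensity.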
Numbers stand for hits; - = inactive; ? = inconclusive; . = no result given. Calls follow the shape of the dose curve; as a rule, active = well fitted curve in the direction sought with a large enough effect; inconclusive = small, poorly fitted or top-dose-only effect, or another doubt; inactive = no such curve, though single readings can be large; an effect the other way counts as inactive or inconclusive.

SMILES	KB-3-1 cytotox	MCF10A rereplic	KB-V1 cytotox	ELG1 repair inh	SW480 rerep
CC1=[N+](C)c2c(ccc3cccnc23)C1(C)C	10µM	?	?	?	?
CC(C)c1cc(C(=O)Nc2sc3c(c2C#N)CCC3)no1	?	15µM	?	-	?
COCCCNC(=O)c1cc(-c2cccnc2)nc2ccccc12	-	-	-	-	-
Nc1c(C(=O)Nc2ccc3c(c2)OCCO3)nnn1Cc1cccc(Cl)c1	16.4µM	?	-	?	-
O=C(CN1C(=O)c2cccnc2Oc2ccc(Cl)cc21)NCCCc1ccccc1	-	-	?	18µM	-
CCOC(=O)C1=C(C)N(c2ccccc2)C(=O)NC1c1cccc([N+](=O)[O-])c1 (configuration not stated)	-	?	20.6µM	-	-
Cc1ccc(C)c(N2CCN(S(=O)(=O)c3ccc4c(c3)C(C)(C)C(=O)N4C)CC2)c1	-	-	-	-	-
CSC1=NC(C)(C)C=C(/C=C/c2c(Cl)cccc2Cl)N1	-	?	-	-	-
COc1ccc(-c2cc(C(=O)N3CCN(C(c4ccccc4)c4ccccc4)CC3)no2)cc1OC	-	10µM	-	-	-
COC(=O)c1ccc(NCCC(=O)O)cc1	-	-	-	-	-
CCCSc1nsc(NC(=O)C(c2ccccc2)c2ccccc2)n1	25.9µM	?	?	?	?
CC1CCC(C(C)C)C(OC(=O)Cn2c(-c3ccccc3)[n+](C)c3ccccc32)C1 (configuration not stated)	15µM	18µM	-	6.5µM	15µM
Cc1onc(-c2ccccc2)c1C(=O)N1CCN(Cc2ccccc2)CC1	-	-	23.1µM	-	-
CCC(=O)Nc1ccc(N2CCN(C(=O)c3ccco3)CC2)c(Cl)c1	-	-	-	?	-
N=c1c(C(=O)NCC2CCCO2)cc2c(=O)n3ccccc3nc2n1C1CCCCC1 (configuration not stated)	-	15µM	-	-	?
COc1ccccc1N1CCN(C(=S)Nc2ccc3nc(N4CCOCC4)cc(C)c3c2)CC1	-	?	-	18µM	?
COc1ccccc1N1CCN(C(=O)CCn2c(=O)[nH]c3ccccc3c2=O)CC1	-	-	-	-	-
CCOC(=O)N1CCC(N2CCCC(C(=O)c3ccc4cc(OC)ccc4c3)C2)CC1 (configuration not stated)	-	-	-	23µM	?
Cn1c2ccccc2c2cc(/C=N/NC(=O)c3cc(O)cc(O)c3)ccc21	-	?	?	-	-
CCCn1nc(NC(=O)CC(C)C)c2cc3ccccc3nc21	-	?	5.2µM	-	-
Cc1c(C(=O)N2CCN(S(=O)(=O)c3ccccc3F)CC2)oc2c(Cl)cccc12	?	?	-	?	-
O=C1N(c2ccccc2C(F)(F)F)O[C@@]1(c1ccccc1)C1CCCCC1	-	20.6µM	-	?	?
COc1cc(CN2CC(=O)N(c3ccc(C)c(C)c3)C2=S)cc(OC)c1OC	?	-	16.4µM	?	?
O=C(Nc1ccc(Cl)cn1)c1ccc(-c2ccc(Cl)c(Cl)c2)o1	-	18.4µM	-	.	-
O=C(NCCc1ccccc1)C(=O)NCCC1CCCCN1S(=O)(=O)c1cccs1 (configuration not stated)	-	-	2.3µM	-	-
SMILES	KB-3-1 cytotox	MCF10A rereplic	KB-V1 cytotox	ELG1 repair inh	SW480 rerep
Cc1ccccc1OCC(=O)Nc1sc2c(c1C#N)CC(C)(C)NC2(C)C	-	21µM	-	-	?
COc1ccc(NC(=O)C2CCN(S(=O)(=O)c3c(C)noc3C)CC2)cc1	-	-	-	?	-
COc1ccc(C(=O)c2cn[nH]c2-c2cc(Cl)ccc2O)cc1	?	-	18.4µM	-	?
COc1cccc(C2=NOC(C(=O)Nc3cccnc3)C2)c1 (configuration not stated)	-	-	16.4µM	-	-
CCC(CC)C(=O)c1c[nH]c(C(=O)O)c1	-	-	-	-	?
CC(C)C(NC(=O)c1ccc(C(C)(C)C)cc1)C(=O)NCC(c1ccccc1)N(C)C (configuration not stated)	-	-	?	-	-
CC1(C)CC(=O)C=C(c2ccc(-c3ccc4[nH]ccc4c3)cc2)C1=O	8.2µM	.	?	.	.
CCCc1nnc(NC(=O)CCC(=O)N2CCN(Cc3ccc(OC)c(F)c3)CC2)s1	-	-	-	-	-
O=C(COc1ccc(-c2nnco2)cc1)NCc1ccccc1Cl	-	-	-	-	-
Cc1ccc(OCC(O)Cn2c(=N)n(Cc3ccccc3)c3ccccc32)cc1 (configuration not stated)	-	?	16µM	?	?
CCOc1ccc2[nH]c(=O)c(CN(Cc3ccco3)C(=O)c3ccc(Br)cc3)cc2c1	?	16µM	23µM	-	?
Nc1nc(-c2ccccn2)nc(N)c1Cc1ccccc1F	-	?	?	?	-
C/C(=N\NC(=O)c1cc(Br)ccc1O)c1ccccn1	-	?	-	?	?
Cc1ccc(C)c(Oc2ncnc(N)c2[N+](=O)[O-])c1	-	-	-	?	-
Cn1c2c(c(=O)n(C)c1=O)C(NS(=O)(=O)c1ccc(Cl)cc1)(C(F)(F)F)C(=O)N2 (configuration not stated)	-	-	-	-	-
COc1ccc(C)cc1-n1c(C)cc(C=O)c1C	-	-	-	-	-
COc1ccc(NC(=O)CN(C)C(=O)c2oc3c(ccc4ccccc43)c2C)cc1	-	?	?	?	-
CC(C)CCn1c(Oc2ccc(Cl)cc2)nc2c1c(=O)n(C)c(=O)n2C	?	-	?	21µM	-
C/C(=N\NC(=O)c1ccc(NS(=O)(=O)c2cccs2)cc1)c1ccccn1	?	?	?	3.7µM	?
COc1ccc(-c2cc3nc(-c4ccccc4)cc(N4CCC5(CC4)OCCO5)n3n2)cc1	-	-	-	21µM	23µM
Cc1ccc(/C=C/C(=O)Nc2sc3c(c2C#N)CCCC3)o1	-	?	-	?	1.16µM
FC(F)(F)c1ccc(Cl)c(-n2c(-c3cc(C4CC4)[nH]n3)n[nH]c2=S)c1	-	-	-	-	-
CN1C(C(=O)N2CCc3ccccc3C2)=CC(c2ccc(F)cc2)=NS1(=O)=O	-	-	-	-	-
CC(C)(C)c1cc(NC(=O)Nc2ccc(Br)cc2Cl)no1	-	?	-	-	-
CCN1C(=O)c2ccccc2S(=O)c2ccc(C(=O)N3CCN(C(=O)c4ccco4)CC3)cc21 (configuration not stated)	-	-	-	?	-
COc1ccc(Cn2cccc(NC(=O)Nc3cccc(C#N)c3)c2=O)cc1	-	?	4.1µM	?	?
CCCCn1c(=NC(=O)c2c(-c3c(F)cccc3Cl)noc2C)c(C(=O)OCC)cc2c(=O)n3ccccc3nc21	-	.	-	.	.
CCOCCCNC(=O)c1ccc2c(=O)n(Cc3ccc(OC)cc3)c(=O)[nH]c2c1	-	-	-	?	-
Cc1cc(NC(=O)C2C3C(=O)N(CC4CCCO4)C(C(=O)NCc4ccccc4)C34C=CC2(C)O4)no1 (configuration not stated)	-	-	-	-	-
COc1ccc(NC(=O)CC(=O)Nc2ccc(OC)cc2OC)c(OC)c1	-	-	21µM	-	-
